From the OligoGym collection come the findings set out here.
Further: reference of the scale not given here.

For the first assay, the target named is COL20A1. As to the kind of experiment: pooled miR-30 sensor sort-seq; sequence = guide strand. The note with it: shRNA.
TTGGTGTGAAGGCAACTTGGGG displayed a sensor-assay potency score (higher = more potent) of -0.796.

For TAGACAAGCACGCCAGACGGGG, the sensor-assay potency score (higher = more potent) was -1.06.

TAGGTCAGGGACTTCTTCCCGG came in with a sensor-assay potency score (higher = more potent) of -0.568.

Another assay deals with COL23A1. The description is as above. The note with it: shRNA.
For the sequence TAGTCGATCACCACTGTGTCTC, the sensor-assay potency score (higher = more potent) was -0.624.

TCTACCTTCATCTCCTTCCTGG displayed a sensor-assay potency score (higher = more potent) of 0.0937.

For TTCGCTAGTCCGTCCAACTTCT, the sensor-assay potency score (higher = more potent) is -0.113.

In the case of TTGAGGGCATCCAAGATCCTGC, the sensor-assay potency score (higher = more potent) is -1.13.

Sequence TCATAGTCGATCACCACTGTGT yielded a sensor-assay potency score (higher = more potent) of 0.319.

TTGCTTTGCCTGCACAGCCCAC showed a sensor-assay potency score (higher = more potent) of -1.59.

TAGTCCGTCCAACTTCTCCCGC returned a sensor-assay potency score (higher = more potent) of -1.02.

In turn, TTGTCCTTGGTCTCCCCGGGGG came in with a sensor-assay potency score (higher = more potent) of -1.12.

The sequence TTGCTGGGAACACTTGCTGGAG showed a sensor-assay potency score (higher = more potent) of -1.43.

TTCTCTCCACGCTCGCTCCGAT displayed a sensor-assay potency score (higher = more potent) of -1.13.

TTTGCCTGCACAGCCCACCTAG showed a sensor-assay potency score (higher = more potent) of -1.12.

For the sequence TAGAGCTAGACCCTCGTGGGGG, the sensor-assay potency score (higher = more potent) was -0.316.

The next assay has as its target COL4A2. The assay is described as above. Particulars: shRNA.
With TTTGTAGTCGTTACACAGGAGG, the sensor-assay potency score (higher = more potent) was -1.03.

TTCTCCTGGAGTACCCTTCGTT came in with a sensor-assay potency score (higher = more potent) of -0.712.

ATCTGTGTCACAATCTATTTGT registered a sensor-assay potency score (higher = more potent) of -0.377.

With TAGGGCTTGATCTCGTCCTCGG, the sensor-assay potency score (higher = more potent) is -0.228.

Take TTAAATCTCAGGGACAACGTGG: the sensor-assay potency score (higher = more potent) is -0.373.

In the case of TGTCACAATCTATTTGTCCTGG, the sensor-assay potency score (higher = more potent) was 0.235.

In turn, TTGCATTCGATGAATGGTGTGG returned a sensor-assay potency score (higher = more potent) of 0.0414.

Sequence TCACACACAGAACAGCGGCTGA showed a sensor-assay potency score (higher = more potent) of -0.772.

For the sequence TATCCGATCCACAAACTCCGCC, the sensor-assay potency score (higher = more potent) is -0.539.

The sequence TTGGTTGTGATTGTTCTGGAAT showed a sensor-assay potency score (higher = more potent) of -0.89.

The sequence TCACATCTGTGTCACAATCTAT gave a sensor-assay potency score (higher = more potent) of -0.621.

Sequence TAGTAGCAGACATCACCAGGGT displayed a sensor-assay potency score (higher = more potent) of 0.056.

TTTACGTCCCTGCAGTCCCGGG displayed a sensor-assay potency score (higher = more potent) of -1.37.

TAGTAGTGGCAGGTGCCGCGGC registered a sensor-assay potency score (higher = more potent) of -0.784.

Regarding TAAATTTATAGTGTCCCCGATG, the sensor-assay potency score (higher = more potent) is -0.984.

Regarding TACATCTGCATTCCCCAGCGTC, the sensor-assay potency score (higher = more potent) was -0.779.

In turn, TCTATCTCCTTTTAGCCCGGGG displayed a sensor-assay potency score (higher = more potent) of -0.278.

Regarding TGATTGTTCTGGAATCTCCTTT, the sensor-assay potency score (higher = more potent) turned out to be 0.225.

The sequence TTGGTCTCCTTTCTGTCCTGGG returned a sensor-assay potency score (higher = more potent) of -0.772.

As to TACAGGAAGGGCATGGTGCTGA, the sensor-assay potency score (higher = more potent) is -0.213.

TTTGATAGCTTCGTCGCCTTCT came in with a sensor-assay potency score (higher = more potent) of 0.156.

As to TAGGACTTGTCGTTCCGGCTGG, the sensor-assay potency score (higher = more potent) turned out to be 0.103.

TTTAATGTCTTTCATTCCTGGC: the sensor-assay potency score (higher = more potent) was -0.64.

The sequence TTTCTCTCCTTTAATGTCTTTC displayed a sensor-assay potency score (higher = more potent) of -0.595.
